According to PubChem BioAssay (EPA / NIEHS):
Activity calls are given as the source filed them. The calls were made as follows: active = hit-call score of the fitted dose curve at least 0.9, where 1 is the maximum; inactive = score below 0.9.

Legend:
Conditions in all cases: mRNA level, 48 h; actives raise or lower the signal
[1] = read-out: Alpha-fetoprotein (AFP) gene, AFP (gene 174); assay: LTEA_HepaRG_AFP: Life Technologies and Expression Analysis (LTEA) Assay for Alpha-fetoprotein (AFP) gene using HepaRG (AID 2283472)
Outline: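 Differentiated human HepaRG cells exposed 48 h in serum-free induction medium, 8-point half-log series from 100 uM in 0.5% DMSO, duplicate. AFP mRNA by qRT-PCR, normalized to ACTB, GAPDH, POLR2A; bidirectional fit vs DMSO.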

[2] = read-out: BCL2L11 (gene 10018); assay: LTEA_HepaRG_BCL2L11: Life Technologies and Expression Analysis (LTEA) Assay for Bcl-2 (BCL2L11) gene using HepaRG (AID 2283473)
Outline: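 Cells were plated, cultured 48 h, switched to serum-free induction medium, then dosed in duplicate for 48 h at eight half-log concentrations up to 100 uM. Lysates underwent RNA isolation and TaqMan qRT-PCR; gain or loss versus DMSO was fitted.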

[3] = read-out: Apolipoprotein A-V (APOA5) gene, APOA5 (gene 116519); assay: LTEA_HepaRG_APOA5: Life Technologies and Expression Analysis (LTEA) Assay for Apolipoprotein A-V (APOA5) gene using HepaRG (AID 2283474)
Outline: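 Human liver HepaRG cells are treated 48 h with test chemicals (100 uM top, half-log dilutions, 0.5% DMSO). APOA5 mRNA induction or loss is measured by qRT-PCR relative to vehicle.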

[4] = read-out: Apoptosis regulator Bcl-2 (Homo sapiens) (UniProt P10415); assay: LTEA_HepaRG_BCL2: Life Technologies and Expression Analysis (LTEA) Assay for Bcl-2 gene using HepaRG (AID 2283475)
Outline: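 Differentiated human HepaRG cells in serum-free induction medium exposed 48 h, in duplicate, to 8-point half-log series from 100 uM in 0.5% DMSO. BCL2 mRNA by qRT-PCR (TaqMan/Fluidigm), normalized to ACTB, GAPDH, POLR2A; bidirectional fit against DMSO.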

[5] = read-out: Bcl-2 (BID) gene, BID (gene 637); assay: LTEA_HepaRG_BID: Life Technologies and Expression Analysis (LTEA) Assay for Bcl-2 (BID) gene using HepaRG (AID 2283476)
Outline: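 Gene expression by qRT-PCR in HepaRG cells after 48 h exposure, duplicate wells, eight half-log concentrations topping at 100 uM in 0.5% DMSO. Normalized to ACTB, GAPDH, POLR2A; bidirectional fitting relative to DMSO.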

[6] = read-out: Caspase-3 (Homo sapiens) (UniProt P42574); assay: LTEA_HepaRG_CASP3: Life Technologies and Expression Analysis (LTEA) Assay for cysteine-aspartic acid protease (CASP3) using HepaRG (AID 2283477)
Outline: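 In HepaRG liver cells dosed for 48 h at up to 100 uM (eight-point, duplicate), CASP3 expression changes are scored by qRT-PCR. Activity is fitted in both directions with 0.5% DMSO as baseline.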

[7] = read-out: Cytochrome P450 (CYP24A1), CYP24A1 (gene 1591); assay: LTEA_HepaRG_CYP24A1: Life Technologies and Expression Analysis (LTEA) Assay for Cytochrome P450 (CYP24A1) using HepaRG (AID 2283478)
Outline: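 Human liver HepaRG cultures receive each chemical for 48 h across an eight-point half-log series topping at 100 uM in 0.5% DMSO. Induction or suppression of CYP24A1 mRNA is scored relative to vehicle after housekeeping-gene normalization.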

[8] = read-out: Cytochrome P450 (CYP1A2), CYP1A2 (gene 1544); assay: LTEA_HepaRG_CYP1A2: Life Technologies and Expression Analysis (LTEA) Assay for Cytochrome P450 (CYP1A2) using HepaRG (AID 2283479)
Outline: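 Assesses CYP1A2 mRNA in human HepaRG liver cells after 48 h chemical exposure at up to 100 uM. Values come from qRT-PCR with bidirectional curve fitting relative to DMSO.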

[9] = read-out: cysteine-aspartic acid protease (CASP8), CASP8 (gene 841); assay: LTEA_HepaRG_CASP8: Life Technologies and Expression Analysis (LTEA) Assay for cysteine-aspartic acid protease (CASP8) using HepaRG (AID 2283480)
Outline: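 Differentiated human HepaRG cells, plated 48 h then switched to serum-free induction medium, were exposed in duplicate for 48 h to 8 half-log concentrations up to 100 uM in 0.5% DMSO. CASP8 mRNA was quantified by qRT-PCR, normalized to ACTB/GAPDH/POLR2A.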

[10] = read-out: Cytochrome P450 (CYP2B6), CYP2B6 (gene 1555); assay: LTEA_HepaRG_CYP2B6: Life Technologies and Expression Analysis (LTEA) Assay for Cytochrome P450 (CYP2B6) using HepaRG (AID 2283481)
Outline: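 Using 48 h treatment of HepaRG cells in serum-free induction medium, concentrations spanned half-log steps from 100 uM in 0.5% DMSO vehicle. CYP2B6 mRNA induction or loss is scored by qRT-PCR against DMSO.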

[11] = read-out: CYP2C8 (gene 1558); assay: LTEA_HepaRG_CYP2C8: Life Technologies and Expression Analysis (LTEA) Assay for CYP2C8 using HepaRG (AID 2283483)
Outline: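 Differentiated human HepaRG cells were exposed for 48 h in serum-free induction medium to eight half-log concentrations up to 100 uM in 0.5% DMSO, in duplicate. CYP2C8 mRNA was measured by TaqMan qRT-PCR, normalized to ACTB, GAPDH and POLR2A, and fitted bidirectionally against DMSO.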

[12] = read-out: CYP2C9 (gene 1559); assay: LTEA_HepaRG_CYP2C9: Life Technologies and Expression Analysis (LTEA) Assay for CYP2C9 using HepaRG (AID 2283484)
Outline: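 Differentiated human HepaRG cells were exposed 48 h in serum-free induction medium to eight half-log concentrations up to 100 uM in 0.5% DMSO. CYP2C9 mRNA was measured by qRT-PCR, normalized to ACTB, GAPDH and POLR2A, and fitted bidirectionally against DMSO.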

[13] = read-out: CYP2E1 (gene 1571); assay: LTEA_HepaRG_CYP2E1: Life Technologies and Expression Analysis (LTEA) Assay for CYP2E1 using HepaRG (AID 2283485)
Outline: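 HepaRG cells, plated 48 h, then exposed 48 h in serum-free induction medium to eight half-log concentrations from 100 uM in 0.5% DMSO, duplicate. CYP2E1 mRNA by qRT-PCR, normalized to ACTB/GAPDH/POLR2A; bidirectional fit versus DMSO.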

[14] = read-out: CYP4A11 (gene 1579); assay: LTEA_HepaRG_CYP4A11: Life Technologies and Expression Analysis (LTEA) Assay for CYP4A11 using HepaRG (AID 2283486)
Outline: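 Readout is CYP4A11 mRNA induction or suppression (qRT-PCR, ACTB/GAPDH/POLR2A normalization) in human HepaRG cells after 48 h chemical treatment, concentrations to 100 uM in 0.5% DMSO, fitted bidirectionally against vehicle.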

[15] = read-out: Cytochrome P450 3A4 (Homo sapiens) (UniProt P08684); assay: LTEA_HepaRG_CYP3A4: Life Technologies and Expression Analysis (LTEA) Assay for CYP3A4 using HepaRG (AID 2283487)
Outline: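 Differentiated HepaRG cells, plated 48 h, then dosed 48 h in serum-free induction medium with 0.5% DMSO, 8 half-log concentrations up to 100 uM, duplicate. CYP3A4 mRNA by qRT-PCR, normalized to ACTB/GAPDH/POLR2A; bidirectional fit versus DMSO.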

[16] = read-out: DNA damage-inducible transcript 3 (DDIT3), DDIT3 (gene 1649); assay: LTEA_HepaRG_DDIT3: Life Technologies and Expression Analysis (LTEA) Assay for DNA damage-inducible transcript 3 (DDIT3) using HepaRG (AID 2283488)
Outline: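 HepaRG cells, 48 h after plating, exposed 48 h in serum-free induction medium to 8 half-log concentrations up to 100 uM in 0.5% DMSO, in duplicate. DDIT3 mRNA measured by TaqMan qRT-PCR, normalized to ACTB, GAPDH and POLR2A. Fitted bidirectionally against DMSO.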

[17] = read-out: Pro-epidermal growth factor (Homo sapiens) (UniProt P01133); assay: LTEA_HepaRG_EGF: Life Technologies and Expression Analysis (LTEA) Assay for Epidermal growth factor (EGF) using HepaRG (AID 2283489)
Outline: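 EGF expression changes in human HepaRG cells are scored by bidirectional fitting relative to 0.5% DMSO controls. Chemicals are tested at eight half-log concentrations up to 100 uM for 48 h in serum-free induction medium.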

[18] = read-out: Early growth response protein 1 (EGR1) transcription factor, EGR1 (gene 1958); assay: LTEA_HepaRG_EGR1: Life Technologies and Expression Analysis (LTEA) Assay for Early growth response protein 1 (EGR1) transcription factor using HepaRG (AID 2283490)
Outline: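 Differentiated human HepaRG cells in serum-free induction medium were exposed in duplicate for 48 h to eight concentrations (top 100 uM, half-log steps) in 0.5% DMSO. EGR1 mRNA was quantified by qRT-PCR, normalized to ACTB, GAPDH and POLR2A, and fitted bidirectionally versus DMSO.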

[19] = read-out: Ezrin (EZR), EZR (gene 7430); assay: LTEA_HepaRG_EZR: Life Technologies and Expression Analysis (LTEA) Assay for Ezrin (EZR) using HepaRG (AID 2283491)
Outline: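 EZR transcript levels came from Fluidigm qRT-PCR and were normalized to three housekeeping genes after 48 h chemical exposure of HepaRG cells. Dosing used an 8-point half-log series with a 100 uM top concentration in 0.5% DMSO, tested in duplicate; both directions were fitted versus vehicle.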

[20] = read-out: Cytochrome P450 2C19 (Homo sapiens) (UniProt P33261); assay: LTEA_HepaRG_CYP2C19: Life Technologies and Expression Analysis (LTEA) Assay for CYP2C19 using HepaRG (AID 2283482)
Outline: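 Human HepaRG liver cells received test chemicals for 48 h (highest 100 uM, half-log dilutions in 0.5% DMSO). CYP2C19 mRNA induction or loss is read by multiplexed qRT-PCR and fitted in both directions versus vehicle.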

Measured: AC50

Chain of Caspase-3 (Homo sapiens) (P42574 whole entry, looked up): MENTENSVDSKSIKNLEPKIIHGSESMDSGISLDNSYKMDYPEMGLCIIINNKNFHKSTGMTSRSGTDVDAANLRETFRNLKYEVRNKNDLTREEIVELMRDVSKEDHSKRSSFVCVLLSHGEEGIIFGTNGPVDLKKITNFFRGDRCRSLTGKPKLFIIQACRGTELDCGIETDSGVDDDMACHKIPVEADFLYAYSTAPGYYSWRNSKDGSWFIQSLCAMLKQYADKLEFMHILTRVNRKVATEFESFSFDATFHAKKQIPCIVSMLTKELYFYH
Chain of Cytochrome P450 3A4 (Homo sapiens) (P08684 whole entry, looked up): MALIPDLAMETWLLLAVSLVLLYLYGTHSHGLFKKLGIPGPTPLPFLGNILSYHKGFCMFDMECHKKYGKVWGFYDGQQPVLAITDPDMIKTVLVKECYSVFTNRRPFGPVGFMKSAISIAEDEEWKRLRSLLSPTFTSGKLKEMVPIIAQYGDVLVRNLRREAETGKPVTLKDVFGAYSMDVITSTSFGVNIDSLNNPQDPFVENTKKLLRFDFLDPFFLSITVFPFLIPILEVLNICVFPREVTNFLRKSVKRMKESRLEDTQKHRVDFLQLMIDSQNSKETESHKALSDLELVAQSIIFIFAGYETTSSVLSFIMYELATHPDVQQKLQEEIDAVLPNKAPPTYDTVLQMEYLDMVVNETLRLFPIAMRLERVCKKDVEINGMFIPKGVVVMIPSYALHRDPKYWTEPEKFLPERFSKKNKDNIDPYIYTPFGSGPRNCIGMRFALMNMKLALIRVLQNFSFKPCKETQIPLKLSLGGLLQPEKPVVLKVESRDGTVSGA
Chain of Apoptosis regulator Bcl-2 (Homo sapiens) (P10415 whole entry, looked up): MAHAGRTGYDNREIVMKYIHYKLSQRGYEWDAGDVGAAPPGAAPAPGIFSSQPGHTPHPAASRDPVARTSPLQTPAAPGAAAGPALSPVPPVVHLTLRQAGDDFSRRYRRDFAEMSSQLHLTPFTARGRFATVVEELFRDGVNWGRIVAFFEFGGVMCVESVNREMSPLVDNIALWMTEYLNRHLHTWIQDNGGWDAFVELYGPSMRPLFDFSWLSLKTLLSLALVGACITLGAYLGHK
Chain of Cytochrome P450 2C19 (Homo sapiens) (P33261 whole entry, looked up): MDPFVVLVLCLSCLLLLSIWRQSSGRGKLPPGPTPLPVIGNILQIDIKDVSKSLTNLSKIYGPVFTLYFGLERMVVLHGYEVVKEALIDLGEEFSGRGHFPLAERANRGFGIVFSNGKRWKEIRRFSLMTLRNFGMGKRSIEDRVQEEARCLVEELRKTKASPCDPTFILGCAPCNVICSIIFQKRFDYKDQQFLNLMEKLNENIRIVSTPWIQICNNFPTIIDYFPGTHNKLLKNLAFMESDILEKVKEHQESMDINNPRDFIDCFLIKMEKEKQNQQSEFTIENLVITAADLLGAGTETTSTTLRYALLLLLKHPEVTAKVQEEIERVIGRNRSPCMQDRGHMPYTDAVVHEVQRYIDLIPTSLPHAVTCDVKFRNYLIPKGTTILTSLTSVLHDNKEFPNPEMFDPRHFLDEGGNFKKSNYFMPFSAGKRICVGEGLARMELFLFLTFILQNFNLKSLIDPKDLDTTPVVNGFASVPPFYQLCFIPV

O=C(Nc1ccccc1)c1ccccc1I
active: [1] 50 µM | [8] 10.4 µM | [10] 11.1 µM | [12] 50 µM | [13] 32 µM
not listed: [20]
inactive: all other assays above

Clc1ccccc1Cl
not listed: [15]
inactive: all other assays above

COc1cc(C=O)cc2c1[C@H](COC(N)=O)[C@]1(OC(C)=O)ON2C[C@H]2[C@@H]1N2C(C)=O
inactive: [4] | [5] | [6] | [7] | [8] | [13] | [15] | [17] | [19]
active: [1] 0.95 µM | [2] 1.29 µM | [3] 0.316 µM | [9] 3.89 µM | [10] 73.4 µM | [11] 0.5 µM | [12] 24.2 µM | [14] 0.5 µM | [16] 15.8 µM | [18] 88.8 µM

Nc1ccc(N=Nc2ccccc2)cc1
inactive: [4] | [6] | [7] | [17] | [19]
active: [1] 20.5 µM | [2] 17.6 µM | [3] 17.7 µM | [5] 50 µM | [8] 88.2 µM | [9] 17.3 µM | [10] 13.1 µM | [20] 14.4 µM | [11] 17.3 µM | [12] 14.7 µM | [13] 23.7 µM | [14] 13.3 µM | [16] 32.4 µM | [18] 29.4 µM

ClCCOCCCl
not listed: [20]
inactive: all other assays above

Cc1cccc(N)c1N
active: [1] 81.5 µM | [2] 9.92 µM | [3] 37.6 µM | [8] 8.42 µM | [11] 50 µM | [12] 50 µM | [13] 58.1 µM | [14] 86.1 µM
not listed: [20]
inactive: all other assays above

O=C(N[C@H](c1ccccc1)[C@@H]1CN2CCC1CC2)c1c(Cl)ccc(C(F)(F)F)c1Cl
inactive: [4] | [5] | [7] | [11]
active: [1] 22.8 µM | [2] 11.3 µM | [3] 72.6 µM | [6] 70 µM | [8] 84.6 µM | [9] 73.7 µM | [10] 42 µM | [12] 69.5 µM | [13] 44.5 µM | [14] 35.4 µM | [16] 36.3 µM | [17] 73.1 µM | [18] 87.5 µM | [19] 2.42 µM
